High-throughput results as filed in PubChem BioAssay.
RecA intein inh: Mtb RecA intein splicing inhibition. P9WHJ3. hit rate 0.75% among 290,000. inhibition, % (no concentration beside the values). cell-free RecA intein splicing, fluorescence. AID 2221; in the data active = inhibition above about 30%;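 note: 0% = vehicle wells and 100% = reference inhibitor control wells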
Target sequence (P9WHJ3 whole entry, looked up): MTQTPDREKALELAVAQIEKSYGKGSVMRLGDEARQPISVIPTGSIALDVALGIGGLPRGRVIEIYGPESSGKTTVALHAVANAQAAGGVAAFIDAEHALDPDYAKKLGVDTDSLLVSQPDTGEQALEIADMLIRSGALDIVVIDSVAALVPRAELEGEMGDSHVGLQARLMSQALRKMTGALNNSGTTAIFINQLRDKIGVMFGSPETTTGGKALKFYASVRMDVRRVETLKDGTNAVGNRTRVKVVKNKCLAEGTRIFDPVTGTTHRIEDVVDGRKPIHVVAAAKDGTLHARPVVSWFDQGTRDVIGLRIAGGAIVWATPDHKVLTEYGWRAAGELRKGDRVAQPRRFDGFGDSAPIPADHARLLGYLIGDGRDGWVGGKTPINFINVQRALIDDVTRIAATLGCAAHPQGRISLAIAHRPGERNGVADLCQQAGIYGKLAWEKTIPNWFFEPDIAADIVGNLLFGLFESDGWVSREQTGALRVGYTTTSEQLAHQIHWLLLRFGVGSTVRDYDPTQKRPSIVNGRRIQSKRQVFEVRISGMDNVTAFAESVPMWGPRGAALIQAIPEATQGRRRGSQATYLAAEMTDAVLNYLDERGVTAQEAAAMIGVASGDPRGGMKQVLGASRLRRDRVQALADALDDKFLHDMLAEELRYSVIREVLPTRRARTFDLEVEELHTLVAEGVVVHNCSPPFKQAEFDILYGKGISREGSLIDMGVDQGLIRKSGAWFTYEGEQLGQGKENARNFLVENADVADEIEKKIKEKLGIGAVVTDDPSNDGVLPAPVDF
Mtb betalactam: beta-lactam sensitization of Mtb H37Rv; M. tuberculosis H37Rv growth with meropenem, percent inhibition; inhibition, % at 25 µM; hit rate 0.27% among 330,000; call rule not given here;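 note: growth measured after seven days incubation then overnight dye step; 0% = bacteria only wells and 100% = bacteria with antibiotic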
GDH-TPI inh: inhibits GDH-TPI coupling enzymes, artifact for Mtb FBA screen | hit rate 1.2% among 360,000 | inhibition, % at 4.8 µM | GDH-TPI coupled enzyme counterscreen, NADH absorbance;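 note: 0% = DMSO wells and 100% = wells lacking the enzyme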
FBA Mtb inh: inhibitors of M. tuberculosis fructose-bisphosphate aldolase. purified M. tuberculosis FBA, fluorescence read-out. hit rate 2.3% among 360,000. AID 588726. inhibition, % at 1 µM; in the data active = inhibition above about 27%;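 note: 0% = vehicle and 100% = reference inhibitor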
CCHF vOTU inh-1: blocks the CCHF virus ovarian tumor domain protease. inhibition, % at 11.5 µM. hit rate 0.55% among 370,000. CCHFV vOTU protease, Pep-AMC fluorescence; note: 0% = vehicle wells with enzyme and 100% = no enzyme wells
CCHF vOTU inh-2: CCHFV vOTU protease inhibition, confirmation; shares compounds with CCHF vOTU inh-1; Recombinant CCHFV vOTU, Pep-AMC fluorescence; inhibition, % at 11.5 µM; hit rate 17% among 1,900; AID 686976
Numbers without * were called inactive. An excerpt weighted towards active compounds, which were near 4.2% of everything screened. Cut-off read from the data, not from the text of the source, unless noted: active = inhibition above about 30%; inactive = the rest.

For Cc1cc(NS(C)(=O)=O)c(=O)n(Cc2cccc(C(F)(F)F)c2)c1 the results were GDH-TPI inh 8.0, FBA Mtb inh 5.3, CCHF vOTU inh-1 31.4* and CCHF vOTU inh-2 -25.2.
Cc1ccc([C@H]2C(C(=O)O)=CC[C@@H](c3ccc(Cl)c(Cl)c3)N2S(=O)(=O)c2ccc(C)cc2)cc1 was read as Mtb betalactam 6.0, GDH-TPI inh -2.8, FBA Mtb inh -1.1, CCHF vOTU inh-1 39.5* and CCHF vOTU inh-2 11.4.
For CSC1=N/C(=C\c2ccc(C)o2)C(=O)S1 the results were RecA intein inh -4.1, Mtb betalactam 0.0, GDH-TPI inh 15.1, FBA Mtb inh -3.0, CCHF vOTU inh-1 29.7* and CCHF vOTU inh-2 -7.8.
For COC(=O)[C@]12C[C@H](CC(=O)NCCCCc3ccccc3)C(=O)N(CCC3=CCCCC3)C1=C[C@H](C(C)C)O[C@@H]2C1CC1 the results were CCHF vOTU inh-1 36.8* and CCHF vOTU inh-2 1.8.
CCOC(=O)C(CNc1ccc(O)cc1)NC(=O)c1ccccc1 (stereo unspecified) was read as CCHF vOTU inh-1 48.9* and CCHF vOTU inh-2 -0.5.
`CCCCCCCCN1C(=O)[C@H](CC(=O)NCc2ccccc2)C[C@@]2(C(=O)OC)CCCCC=C12` gave CCHF vOTU inh-1 40.4* and CCHF vOTU inh-2 30.9*.
Screening O=C(O)CCc1nn2c3ccccc3n(CC(=O)O)c2nc1=O returned RecA intein inh -1.1, Mtb betalactam 7.1, GDH-TPI inh 19.2, FBA Mtb inh 23.5 and CCHF vOTU inh-1 0.0.
Cc1ccc2c(c1)c(=O)c1c3n2CCN(C(=O)CCl)C3CC1 (stereo unspecified) was read as RecA intein inh 14.6, Mtb betalactam 88.5, GDH-TPI inh 1.4, FBA Mtb inh 8.0, CCHF vOTU inh-1 51.4* and CCHF vOTU inh-2 19.0.
Cc1ccc(C(=O)Oc2ccc3ccc(=O)oc3c2)cc1 was read as RecA intein inh -4.0, Mtb betalactam 38.5, GDH-TPI inh 13.0, FBA Mtb inh 22.1 and CCHF vOTU inh-1 -79.5.
CN1OC[C@@H]2CN(C(=O)c3ccc(C#N)cc3)[C@H](c3cccc(Br)c3)C[C@@H]21 was read as CCHF vOTU inh-1 -7.2.
Screening CN(CCO)C1CN(Cc2cn(Cc3ccccc3C(F)(F)F)nn2)S(=O)(=O)C1 (stereo unspecified) returned CCHF vOTU inh-1 2.4.
CC(OC(=O)C1CC1)C(=O)Nc1ncc(Cl)cc1Cl (stereo unspecified) was read as Mtb betalactam -1.2, GDH-TPI inh -3.9, FBA Mtb inh -3.3 and CCHF vOTU inh-1 -2.6.
For CCCCCCn1c(C(C)NC(=O)c2ccco2)nc2ccccc21 (stereo unspecified) the results were RecA intein inh 3.2, Mtb betalactam -0.5, GDH-TPI inh -4.8, FBA Mtb inh -4.4 and CCHF vOTU inh-1 6.6.
Screening O=S(=O)(c1ccc2nc(-c3ccco3)c(-c3ccco3)nc2c1)N1CCOCC1 returned RecA intein inh 4.4, Mtb betalactam 5.1, GDH-TPI inh 0.9, FBA Mtb inh -1.1, CCHF vOTU inh-1 73.0* and CCHF vOTU inh-2 39.6*.
Nn1c(-c2ccc(F)cc2)nc2ccccc2c1=O was read as RecA intein inh 1.1, Mtb betalactam 4.6, GDH-TPI inh -4.4, FBA Mtb inh 0.2 and CCHF vOTU inh-1 -10.6.
CCCCC[C@@H](C)N1C[C@H](COCc2ccccc2)Oc2cc(N3CCC[C@@H]3CO)ccc2S1(=O)=O was read as CCHF vOTU inh-1 32.6* and CCHF vOTU inh-2 16.9.
`COc1ccc(C(O)c2nc(-c3ccc4ccccc4c3)cs2)cc1` (stereo unspecified) gave GDH-TPI inh 10.2, FBA Mtb inh -1.0, CCHF vOTU inh-1 38.7* and CCHF vOTU inh-2 -21.3.
Screening CCCC[C@H]1C2CC(OC(=O)Nc3ccccc3Cl)C(C2)[C@H]2CCCCN21 (stereo partly specified) returned CCHF vOTU inh-1 7.2.
`CC1(C)CC(=O)C=C(c2cc3ccccc3s2)C1` gave RecA intein inh 1.6, Mtb betalactam 19.1, GDH-TPI inh 30.2, FBA Mtb inh 10.0 and CCHF vOTU inh-1 10.2.
For Cn1nc(-c2ccccc2F)c2cc(C(=O)Nc3ccc4c(c3)OCCO4)sc21 the results were RecA intein inh 11.3, Mtb betalactam 97.7, GDH-TPI inh 16.4, FBA Mtb inh -1.6 and CCHF vOTU inh-1 -9.9.
